# Hits are enriched below; roughly 2% of the tested compounds scored in any of these assays.
# MsrA act: bovine MsrA enzyme activators, primary screen, biochemical, absorbance, HTS | purified bovine MsrA, absorbance read-out | 0.3% of 360,000 active | activation, % at 10.6 µM | Methionine sulfoxide reductase A (Bos taurus); in the data active means activation above about 7.5%;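 further: 0% = vehicle and 100% = reference activator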
# Mot1-301 SUMO: yeast Mot1-301 growth rescue at high temperature, primary screen, SUMOylation pathway inhibitor project, S. cerevisiae, ATP luminescence, 38.5C. S. cerevisiae Mot1-301 growth rescue; percent above DMSO median, 100 means doubled. growth rescue, % at 18.8 µM. 1% of 320,000 active;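 active means every valid replicate shows activation above 250% relative to neutral control wells; inactive means the rest, any valid replicate at or below 250%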;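 further: OY570 slx delta 5 strain wells were the positive control but not used for scaling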
# MsrA inhibitor: bovine MsrA enzyme inhibitors, primary screen, biochemical, absorbance, HTS. Methionine sulfoxide reductase A (Bos taurus). purified bovine MsrA, absorbance read-out. inhibition, % at 15.5 µM. 0.75% of 360,000 active; in the data active means inhibition above about 4.5%;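 further: 0% = vehicle wells with enzyme and 100% = reference inhibitor wells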
# PKA-R1A act: activators of PKA-R1A holoenzyme, primary screen, biochemical, fluorescence polarization, Cy5-IP20, bovine R1A, mouse PKAc. cAMP-dependent protein kinase type I-alpha regulatory subunit (Bos taurus) + …. PKA-R1A dissociation; scaled: DMSO 0%, 113 µM cGMP 100%. activation, % at 11.4 µM. 0.083% of 340,000 active. AID 504707, 2011;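 active means percent activation above the mean of all tested compounds plus 3 SD, cut at about 19% in these data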;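 further: higher means more PKAc released from R1A so a rise in polarization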
# PKA-R2B activ: activators of PKA-R2B holoenzyme, primary screen, biochemical, fluorescence polarization, Cy5-IP20, human. PKA-R2B holoenzyme dissociation; R2B truncated from residue 108, S112A mutant; 0% DMSO only, 100% 113 µM cGMP. cAMP-dependent protein kinase catalytic subunit beta (Homo sapiens) + cAMP-dependent …. activation, % at 11.4 µM. 0.079% of 340,000 active;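 active means activation above a cutoff set at the mean over all compounds plus 3 SD, cut at about 18% in these data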;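 further: higher means more holoenzyme dissociation and a rise in polarization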
# Target sequence (P31323 whole entry, looked up, other chains not shown, the tested form may be a part): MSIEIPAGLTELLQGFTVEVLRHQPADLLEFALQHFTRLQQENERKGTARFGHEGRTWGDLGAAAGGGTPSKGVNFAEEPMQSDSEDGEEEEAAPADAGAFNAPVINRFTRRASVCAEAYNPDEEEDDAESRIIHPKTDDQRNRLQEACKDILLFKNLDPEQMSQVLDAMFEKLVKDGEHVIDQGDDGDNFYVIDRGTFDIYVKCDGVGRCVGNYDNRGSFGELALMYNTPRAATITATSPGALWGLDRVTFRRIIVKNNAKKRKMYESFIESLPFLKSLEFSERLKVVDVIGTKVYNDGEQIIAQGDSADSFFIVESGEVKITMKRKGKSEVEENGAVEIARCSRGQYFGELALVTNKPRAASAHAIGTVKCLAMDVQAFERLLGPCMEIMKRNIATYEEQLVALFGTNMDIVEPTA
# Mot1 SUMO dose: growth restoration of Mot1-301 yeast on galactose, dose response, SUMO pathway inhibitor project, whole organism, S. cerevisiae, ATP luminescence, cherry-picked samples. shares compounds with Mot1-301 SUMO. S. cerevisiae Mot1-301 galactose growth, 24 h; -100 = growth of slx-deleted rescue strain. growth activity, percent, % at 42 µM. 2,300 tested, under 10 active. AID 493004, 2010;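 active means Signal drops as the depositor expects, and the fitted half-maximal dose is no more than ten times the top valid tested dose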;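 further: more negative values mean stronger growth rescue toward the control strain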
# Starred values were filed as active, the others as inactive; nt = not tested or not shown; + = active, no number; [ ] = remark or other dose.
SMILES,MsrA act,Mot1-301 SUMO,MsrA inhibitor,PKA-R1A act,PKA-R2B activ,Mot1 SUMO dose
O=C(NN=Cc1ccccc1Cl)c1ccccc1,-0.5,nt,0.2,10.0,-3.8,nt
COC(=O)c1ccc2c(CCO)c[nH]c2c1,-9.3,2.7,0.6,-9.8,-8.8,nt
CC(=O)Nc1ccc(C(=O)OCC(=O)NCc2ccccc2)cc1,-2.4,-2.8,0.3,1.0,0.8,nt
O=c1oc2ccccc2c(N2CCCC2)c1[N+](=O)[O-],-1.0,5.1,3.3,1.6,-4.3,nt
COc1cc(/C=N/NC2=NCCCCC2)ccc1O,-2.4,36.4,1.6,-14.9,-18.7,nt
CN1C(c2ccccc2)CC(C)(O)CC1c1ccccc1 (stereo unspecified),nt,nt,0.2,nt,nt,nt
Cc1ccc(N(C(=O)Cn2nnc3ccccc32)C(C(=O)NC2CCCCC2)c2cn(C)nc2C)cc1 (stereo unspecified),0.7,834.7*,-0.2,-4.5,-8.6,0.1[21 µM]
Cc1sc2nc(N)sc2c1C,-3.4,+,-1.2,-14.8,-4.5,0.4
O=S1(=O)CCSC[C@@H](CNCc2ccco2)N1,nt,nt,2.2,nt,nt,nt
O=C(Nc1ccccc1N1CCOCC1)c1cccc2ccccc12,-1.6,nt,-1.2,7.1,-10.8,nt
O=C(CCc1nc2sc3c(c2c(=O)[nH]1)CCCC3)N1CCN(c2ccccc2)CC1,-1.6,772.0*,1.8,-7.9,4.9,0.5
Brc1ccc(-c2nc3ccccc3s2)s1,2.5,nt,0.0,-4.5,-3.1,nt
CC(C)CN(C(=O)CCC(=O)OC(C)C(=O)Nc1cccc(C#N)c1)c1c(N)n(CC(C)C)c(=O)[nH]c1=O (stereo unspecified),1.0,130.2,-0.6,0.5,7.2,nt
COc1ccccc1N1C(=O)c2ccccc2NC1C(OC)OC (stereo unspecified),-2.4,+,0.6,4.4,0.6,0.4
C=CC[C@]1(c2ccccc2)C(=O)N2C[C@H]3CON(C)[C@H]3C[C@H]2c2ccccc21,nt,nt,-0.7,nt,nt,nt
O=C(Cc1ccc(F)cc1)Nc1nc(-c2ccc(F)cc2)cs1,-2.4,+,1.6,-1.9,1.6,-0.6
C[C@H]1CN(C(=O)OC(C)(C)C)CCN1c1ccc(N2CC[C@H](O)C2)c(C#N)c1,nt,nt,-0.3,nt,nt,nt
O=C(O)CCc1ccc(-c2cccs2)n1NC(=O)c1cccs1,-0.9,+,-0.2,2.1,-7.5,0.4
C=CCN1C(=O)/C(=C2/Sc3ccc(OC)cc3N2C)SC1=Nc1ccccc1,-6.6,+,0.4,7.1,6.6,0.0
CCOC(=O)N1CCN(C(=O)c2cc(COc3ccc(F)cc3F)on2)CC1,-7.0,-11.4,0.0,-0.5,1.4,nt
Cc1ccnc(NC(=O)CC(c2ccccc2)c2ccccc2)n1,-3.0,432.0*,0.9,-3.9,-10.6,0.6
Cc1c(NC(=O)CN2C(=O)NC(C)(c3ccc(OC(F)F)cc3)C2=O)c(=O)n(-c2ccccc2)n1C (stereo unspecified),-3.8,378.7*,0.0,-7.7,-10.3,0.5
COC(=O)c1cc2c(c3c4cc(OC)ccc4n(C(=O)c4ccccc4)c13)C(=O)N(C1CCCCC1)C2,nt,nt,0.5,nt,nt,nt
CN1CCCCC1=NCCCn1cnc2c1c(=O)n(C)c(=O)n2C,-1.5,601.9*,1.1,2.9,-1.6,0.5
O=C(COC(=O)[C@@H]1CC(O)CN1S(=O)(=O)c1ccccc1[N+](=O)[O-])Nc1ccc2ccccc2c1 (stereo partly specified),-3.4,494.5*,1.4,-12.8,-19.6,0.1
SMILES,MsrA act,Mot1-301 SUMO,MsrA inhibitor,PKA-R1A act,PKA-R2B activ,Mot1 SUMO dose
Cc1cc(C)c(NC(=O)CCN2CCN(Cc3ccccc3)CC2)c(C)c1,-3.1,465.1*,-0.7,8.8,8.4,0.0
CC(=O)Nc1ccc(S(=O)(=O)Nc2ccc3c(c2)C(=O)OC3)cc1,nt,703.7*,nt,nt,nt,0.7
CN1CCCN(CC(O)COCc2cccs2)CC1 (stereo unspecified),-0.6,nt,-0.2,-3.5,-2.0,nt
N#C/C(=C\c1ccncc1)c1nc2ccccc2o1,-1.7,13.2,-1.6,nt,nt,nt
COc1ccc([N+](=O)[O-])cc1NC(=O)C1CCCN1S(=O)(=O)c1cccs1 (stereo unspecified),-6.0,418.3*,-0.6,-18.9,-6.3,0.0
Cc1ccc(/C=C/c2nnc(-c3cccs3)o2)cc1,-14.4,25.4,1.4,-7.5,1.9,nt
CC(C)(C)C(=O)NC1CCN(CC(=O)Nc2ccc3c(c2)OCO3)CC1,-3.5,490.0*,-1.0,9.6,-0.1,0.3
O=C(Nc1nccs1)c1ccc(S(=O)(=O)c2ccccc2)cc1,-7.5,694.9*,1.4,3.0,-11.3,0.2
CCOC(=O)N1CCN(C(=O)c2ccc(CS(=O)(=O)c3c(Cl)cccc3Cl)o2)CC1,-5.2,602.8*,1.5,-0.4,1.9,0.1
O=C1Nc2c(Cl)cc(Cl)cc2C12Nc1ccccc1S2 (stereo unspecified),nt,nt,-0.6,nt,nt,nt
Cc1nc2c(-c3ccc(F)cc3)cnn2c2c1CCC2,-6.2,582.5*,0.8,-8.3,-4.0,-0.3
c1ccc2c(c1)[nH]c1c(N3CCN(C4CCCCC4)CC3)ncnc12,1.7,739.1*,0.8,-13.7,-8.4,-1.4
Cc1ccnc(NC(=O)CNC(=O)c2ccc(Br)o2)c1,-4.8,492.9*,-2.0,-1.4,-8.2,0.4
CC(=O)c1ccc(S(=O)(=O)N2CCN(C(=O)C(=O)c3cccc(C(F)(F)F)c3)CC2)cc1,nt,nt,0.2,nt,nt,nt
CC(C)C[C@H]1COc2c(Cl)cccc2S(=O)(=O)N1Cc1cccc(Cl)c1,nt,nt,-0.1,nt,nt,nt
CCOc1ccc2nc(C(C)O)[nH]c2c1 (stereo unspecified),-0.4,+,0.6,1.7,-11.4,1.1
COc1cc2c(cc1OC)C(c1ccccc1[N+](=O)[O-])N(C(C)=O)CC2 (stereo unspecified),-2.2,383.6*,-0.5,-7.6,-1.3,0.2
COC(=O)C1=C(C)N(Cc2ccc(C(F)(F)F)cc2)C(=NCC2CC2)NC1c1ccccc1C(F)(F)F (stereo unspecified),nt,nt,-1.7,nt,nt,nt
Nc1ccc2ccc(N)cc2c1,nt,nt,1.2,nt,nt,nt
COC(=O)C1(Cc2ccc(O)cc2)OC(=O)C(O)=C1c1ccc(O)cc1 (stereo unspecified),-5.7,380.6*,0.2,6.0,3.4,-0.4

# High-throughput results from PubChem BioAssay.
